The source of these data is publication PMC12136788.

First the molecules themselves.
T1: UNK ZnF1-3 (human, UniProt Q9C0B0 31-174)
T1 sequence: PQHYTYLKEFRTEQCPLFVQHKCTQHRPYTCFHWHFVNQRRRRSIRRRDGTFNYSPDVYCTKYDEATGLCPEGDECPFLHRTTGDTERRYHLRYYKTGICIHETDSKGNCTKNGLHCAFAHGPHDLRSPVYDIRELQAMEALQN

B1: chr2:176857141:176857142:-_ENSG00000144320_ENST00000272748|hu_mus|motif|central (ssRNA)
RNA: GGGAGUUCUACAGUCCGACGAUCUUUUUGCAAUCUCUGAUUUUUUUCUCUAAAUUCUUCCAAUGCUUGAAUUUCCUUAUCGGUAUUUUCUAGAACUUCUACUGUUGAAGGUUUUGCCCUCCAUCGAGAAAAUAAUCCACCCAUCAACAGAGGAUUGAGCAUCA
B2: 47141246_47141366_1218_CDS_ENSMUSG00000038291_ENSMUST00000170416|mouse|control|control (ssRNA)
RNA: GGGAGUUCUACAGUCCGACGAUCUUCUUCCUCACGCAUGAGCUUCUCAUACAGGUCGCUGACGAGGAAGGAGGGGUAAUACCGCUCCCUCAGCACCUCGGACACAUCGGCUUGGAUUUUGCUGAACACCUCGAUGCCUCUGUUCAACAGAGGAUUGAGCAUCA
B3: chr17:26875717:26875718:-_ENSG00000109103_ENST00000335765|hu_mus|FALSE|FALSE (ssRNA)
RNA: GGGAGUUCUACAGUCCGACGAUCACGGAUCUUGAACCUGACGAAGUCAAUCUUGUAGAUAUUUUCCUCAGGGGAGCACAGGUAGUCACCCGUGAUCCGCUGCAGCCCCAGCACAUCCUCCGGCCCGAUGGGCUGCUUGCCCUGCAACAGAGGAUUGAGCAUCA
B4: 230825810_230827160_2020_CDS_ENSG00000135775_ENST00000366669|human|control|control (ssRNA)
RNA: GGGAGUUCUACAGUCCGACGAUCGUUUAAUACAUCUGACACGGUUUCAUAGUACUUAUGAGUGCUUUCACUGAGAGUGCCUUCUAGCCACUGCUGAAUUAUUGCUUGUUUGAGCUUAUCCUUGUGUCCGCUCUGAAGCUGGAACAACAGAGGAUUGAGCAUCA
B5: chr2:242098653:242098654:+_ENSG00000115685_ENST00000406106|hu_mus|FALSE|FALSE (ssRNA)
RNA: GGGAGUUCUACAGUCCGACGAUCAUCAUAGAGAUCCAGUUCUCGAAGACUCUGCAGUUCUUCCAGGUUUUCAAUGCAUUUAAUUAGGUUUUGACGAAGGCAGAGUGACUUCACUUUCUUUAGCACCUCCAAGCCUUCAAUCUUCAACAGAGGAUUGAGCAUCA
B6: chr15:85259290:85259291:-_ENSG00000140612_ENST00000559729|hu_mus|FALSE|FALSE (ssRNA)
RNA: GGGAGUUCUACAGUCCGACGAUCAUUUAGGACUUGGUAGUACAGCUGCCUCUUGUUCAUCCGCCGCACAUCGUCUAGAAAGUCUAGAGACAGCAUGGUGAGAUGGAGAGCGCGACAACUAGCAGCCAAGAGGGCGCGAUAGAACAACAGAGGAUUGAGCAUCA
B7: chr8:90938390:90938391:+_ENSG00000164823_ENST00000451899|hu_hu|motif|central (ssRNA)
RNA: GGGAGUUCUACAGUCCGACGAUCAAGAAUAUGAAGUACCUGUCAAGGUUUCAACGAUAAAAAUAUUUUUUAAAAGACCCGGUUUGGUAAUAAAUUAGAUUUAUACAAUUGAUAAUUUCAAAAUAAAUAAAAUCUGAGUUGUAACAACAGAGGAUUGAGCAUCA
B8: chr2:125083379:125083380:+_ENSMUSG00000027203_ENSMUST00000082122|mus_mus|motif|central (ssRNA)
RNA: GGGAGUUCUACAGUCCGACGAUCUUAAAAAAAAUUACAAAUGAUACAGCAAUUAUGAUCAAAAACAGUUUUUGGAAGGCGGUAAUUUAAAUAAUACAACAACAACAAAAAAUCUAACUGUACCCUGGGUUUUACCAAGUCUGCCAACAGAGGAUUGAGCAUCA
B9: chr2:125083379:125083380:+_ENSMUSG00000027203_ENSMUST00000082122|mus_mus|FALSE|FALSE (ssRNA)
RNA: B8 RNA with G80U, G81A
B10: 5810229_5811228_1359_CDS_ENSG00000099219_ENST00000339450|human|control|control (ssRNA)
RNA: GGGAGUUCUACAGUCCGACGAUCAGUCUUAUGUUUGGGCUGCAAAAAUUUUUUGCCCAGGUACAAAACAACACCCAUUACCACCAUGUAGUUUAUGAUUGAGCCAAUACGAGAGGGGUAGGCAAUGACAAACAGGCCCAGCACCAACAGAGGAUUGAGCAUCA
B11: chr2:44571030:44571031:-_ENSG00000138078_ENST00000409411|hu_hu|FALSE|FALSE (ssRNA)
RNA: GGGAGUUCUACAGUCCGACGAUCUCUUAUCUUGGCAGCCACAUAUUUUUCAUCUGGAGCAACUCUGAUACAAUCAAUGAAGGGCUGGUCUAACUUAAGUUCCUCCAAAUUGAAUAAAACUUCAUAAUUAUCAUUGUCUGCUUCCAACAGAGGAUUGAGCAUCA
B12: chr8:90938390:90938391:+_ENSG00000164823_ENST00000451899|hu_hu|FALSE|FALSE (ssRNA)
RNA: B7 RNA with G80U, G81A
B13: chrX:101157612:101157613:-_ENSMUSG00000056537_ENSMUST00000070705|mus_mus|motif|central (ssRNA)
RNA: GGGAGUUCUACAGUCCGACGAUCAAAUUAUCAGUAACAGGUUAGCAAUUCAUCUGGUACCGAAAUCAAAUGUUUAAGUCCGGAAAUGUUGUUUUUAAAAUAUUCUUUCCAUCCUGAAAGAGAAACUAGAGAAAAGGCAUGAUACAACAGAGGAUUGAGCAUCA
B14: 2747543_2750058_4223_CDS_ENSG00000101596_ENST00000320876|human|control|control (ssRNA)
RNA: GGGAGUUCUACAGUCCGACGAUCUUGGUUUGAAGGCAUGAGCUUUAAAUUGCUAGCUUUUGUAAGACUUAUUUUAACAUGUUGUACCGGUGCUGGAUUAUCCCACUGAUCACAAAGUUGAACAAUAAUAGGGUUCUGUAAAUCCAACAGAGGAUUGAGCAUCA
B15: chr8:13019523:13019524:+_ENSMUSG00000031442_ENSMUST00000123811|mus_mus|FALSE|FALSE (ssRNA)
RNA: GGGAGUUCUACAGUCCGACGAUCUUAAAGUUUUGAGGCCAGAGUACCACAAAAAAUGGCCAUGGGGUUAAUCCCUGUUUAAAAAAAAUCAAAAACUUAUAAAAGACGAGAGUCCCUUGACCCCCCCUUAGGCUGUUGGUAGCACAACAGAGGAUUGAGCAUCA
B16: chr13:107772667:107772668:-_ENSMUSG00000021693_ENSMUST00000022204|mus_hu|motif|central (ssRNA)
RNA: GGGAGUUCUACAGUCCGACGAUCCAUUUCAUUAGGAGCUGAGUCAUCAAAGGCAUAAUCAAAACGAAAUGUUUGGUUUUCGGGGUACCUUGUUAAAUCUACUUUUUGUUUUGGUUCAUGUACCAUCACAACAUCUUUACUAGGCAACAGAGGAUUGAGCAUCA

Where a chain is given by its changes, count along the chain named. Over roughly 24,000 sequences, “enrichment r” has its median near 0.99; the highest 2% begin near 3.7. The full list was thinned out, with the highest values kept by preference.

The assay concerns the target T1, UNK ZnF1-3. Briefly: nsRBNS (natural sequence RNA bind-n-seq); RBNS binding buffer (assumed for nsRBNS): 25 mM Tris pH 7.5, 150 mM KCl, 3 mM MgCl2, 0.01% Triton X-100, 500 ug/ml BSA, 20 U/ml SUPERase-In, 4 C; UNK is unkempt and MSI1 is Musashi-1; names of the RNAs are library labels; protein concentration not given here; high values mean tight binding.
Molecule B1 showed a binding signal of 0.366 enrichment R.

The molecule B2 registered a binding signal of 0.729 enrichment R.

B3 registered a binding signal of 0.51 enrichment R.

Regarding B4, the binding signal was determined as 0.468 enrichment R.

For B5, the binding signal turned out to be 0.6 enrichment R.

In the case of B6, the binding signal was determined as 0.618 enrichment R.

The molecule B7 came in with a binding signal of 6.04 enrichment R.

For B8, the binding signal is 4.51 enrichment R.

Consider B9, for which the binding signal came to 4.2 enrichment R.

Regarding B10, the binding signal worked out at 1.77 enrichment R.

In the case of B11, the binding signal came out at 1 enrichment R.

In the case of B12, the binding signal was found to be 2.3 enrichment R.

In the case of B13, the binding signal is 1.32 enrichment R.

B14 displayed a binding signal of 1.18 enrichment R.

On to B15, for which the binding signal was found to be 4.16 enrichment R.

The molecule B16 yielded a binding signal of 1.02 enrichment R.
